# According to the supplement of paper PMC5662767:
# Counter-ions that a name gives are not always drawn.
# Tested on: Drosophila S2 cl14 SmoIP sensor cells
# Experiment: normalized SmoIP GFP fluorescence (untreated unstimulated = 0%, untreated Hh-stimulated = 100%); higher = more Smo activation sensor fluorescence
# Conditions: compound concentration: 2 uM, 24 h
# [1] = stimulation: Hh conditioned medium (+Hh)
# [2] = stimulation: mock conditioned medium (-Hh)
# 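Also: flow cytometry read-out as median GFP intensity of gated cells, compounds added 30 min before Hh-conditioned or mock medium, mock-treated cells serving as unstimulated baseline.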
Structure (SMILES),normalized SmoIP GFP fluorescence [1] [%],normalized SmoIP GFP fluorescence [2] [%]
Cc1cc(N2CCOCC2)ccc1Nc1nc(NC2CCCCC2)c2[nH]cnc2n1,93.8,-2.64
COCCOc1ccc2c(c1)ncn2-c1ccc2cccc(N3CCC(N)CC3)c2n1,264,80
COc1ccc(CCc2nc3cc(-c4c(C)noc4C)ccc3n2C[C@H](C)N2CCOCC2)cc1Cl,144,2.75
Cc1cccc(Nc2cc(Cl)nc(SCC(=O)O)n2)c1C,93.8,-14.3
CC(C)(C)c1cnc(CSc2cnc(NC(=O)C3CCNCC3)s2)o1,131,66
CCCCNC(=O)NS(=O)(=O)c1ccc(C)cc1 [tolbutamide],108,-16.8
Cc1ccc([C@@H]2O[C@H](CO)[C@@H](O)[C@H](O)[C@H]2O)cc1Cc1ccc(-c2ccc(F)cc2)s1 [canagliflozin],123,-10.2
Cn1nnc2c(C(N)=O)ncn2c1=O [Methazolastone],110,3.18
C[C@@H](O[C@H]1OCCN(Cc2n[nH]c(=O)[nH]2)[C@H]1c1ccc(F)cc1)c1cc(C(F)(F)F)cc(C(F)(F)F)c1 [Aprepitant],115,-5.98
Cc1nc(NC(=O)N2CCC[C@H]2C(N)=O)sc1-c1ccnc(C(C)(C)C(F)(F)F)c1,102,-1.23
CN(C)C1CCN(C(=O)c2ccc(NC(=O)Nc3ccc(-c4nc(N5CCOCC5)nc(N5CCOCC5)n4)cc3)cc2)CC1,53,-21.4
CN1CC(=O)N2[C@H](c3ccc4c(c3)OCO4)c3[nH]c4ccccc4c3C[C@@H]2C1=O [Tadalafil(Cialis)],94.8,-0.265
Cc1cc(C2CCCCC2)n(O)c(=O)c1 [ciclopirox-ethanolamine],101,-0.264
Cc1c(CN2CCN(C(=O)[C@H](C)O)CC2)sc2c(N3CCOCC3)nc(-c3cnc(N)nc3)nc12,69.8,-4.35
NC1(c2ccc(-c3nc4ccn5c(=O)[nH]nc5c4cc3-c3ccccc3)cc2)CCC1,102,16.8
CCc1c(C(=O)NCCc2ccc(N3CCCCC3)cc2)[nH]c2ccc(Cl)cc12,167,-0.804
O=C(NCCN1CCOCC1)c1ccc(Cl)cc1 [moclobemide],108,-3.05

Structure (SMILES),normalized SmoIP GFP fluorescence [1] [%],normalized SmoIP GFP fluorescence [2] [%]
N#Cc1c(O)c2c(-c3ccc(-c4ccccc4O)cc3)csc2[nH]c1=O,139,6.28
CC(C)c1cnn2c(NCc3ccccc3)cc(NCCCCCCN)nc12,105,10.7
CS(=O)(=O)CCNCc1ccc(-c2ccc3ncnc(Nc4ccc(OCc5cccc(F)c5)c(Cl)c4)c3c2)o1 [Lapatinib-Ditosylate],253,9
O=C(Nc1cccnc1)N1CCC(Cc2cccc(Oc3ccc(C(F)(F)F)cn3)c2)CC1,116,-0.297
CNCc1ccc(-c2cc(-c3nc(-c4ccc(S(=O)(=O)C(C)C)cc4)cnc3N)on2)cc1,123,28.9
CCOC(=O)[C@H](CCc1ccccc1)N[C@@H](C)C(=O)N1CCC[C@H]1C(=O)O [Enalapril-maleate(Vasotec)],97.8,-15.1
CC(C)(C)c1cc(C(C)(C)C)c(NC(=O)c2c[nH]c3ccccc3c2=O)cc1O,-31.6,7.39
Cc1nnc(C(=O)NC(C)(C)c2nc(C(=O)NCc3ccc(F)cc3)c(O)c(=O)n2C)o1 [Raltegravir-(MK-0518)],111,-11.7
CN1C2CCCC1CC(NC(=O)c1nn(C)c3ccccc13)C2 (stereo not drawn) [Granisetron-Hydrochloride],103,3.72
CC(C)c1cc(-c2n[nH]c(=O)n2-c2ccc3c(ccn3C)c2)c(O)cc1O [ganetespib-sta-9090],103,-1.56
C#CCN[C@@H]1CCc2ccccc21 [rasagiline-mesylate],120,-13.4
COc1cccc(Nc2c(C(N)=O)cnc3c(C)cc(S(=O)(=O)c4cccc(C(=O)N(C)C)c4)cc23)c1,111,-16.1
Cc1cc(Nc2nc(N[C@@H](C)c3ccc(F)cc3)c(C#N)cc2F)n[nH]1,109,-9.04
CC(=O)Oc1ccccc1C(=O)O [aspirin-acetylsalicylic-acid],101,-6.51
CCn1cc(-c2ccnc3[nH]c(-c4cccc(CN(C)C)c4)cc23)c(-c2ccc(NC(=O)N(C)C)cc2)n1,173,-0.747
COc1cc(NC(=O)c2ccccn2)ccc1Cl,105,-1.74
Nc1cccc(-c2cc3c(Oc4cccc(O)c4)ncnc3[nH]2)c1,96.5,0.812
